Assay results as given in PubChem BioAssay AID1159580 (chemical genetic matrix, 2015).
Several values for one entry are separate records, joined by “and”; a condition that tells them apart may be missing. Equal entries are not always repeated. The campaign covered roughly 5,500 compounds. About 2,000 (36%) were called active. Not shown: some 18% with an inconclusive outcome. Cut-off read from the data, not from the text of the source: active = normalized growth mostly below about 0.91 (no sharp cut-off); inconclusive = no clear call, values can overlap the other calls; inactive = mostly above about 0.92. Some of the results follow.

Assay: chemical genetic growth profiling, strain panel (AID 1159580);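 note: tested at 20 µM; growth read once vehicle control cultures reached saturation at 30 °C; 1 = growth at the plate median or of vehicle wells; lower values mean less growth of the strain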
Settings: S. cerevisiae deletion strains, growth OD

Measured: normalized growth

CC1(C)C[C@@H]2C(=O)CC[C@H]3O[C@]3(C)CC[C@H]21
inactive: locus YAL013W, strain DEP1, stronger effect = lower value 1.01 | locus YAL021C, strain ccr4, stronger effect = lower value 0.98 | locus YAL026C, strain drs2, stronger effect = lower value 1.04 | locus YAL030W, strain snc1, stronger effect = lower value 1.01 | locus YBL061C, strain skt5, stronger effect = lower value 1.03 | locus YBR009C, strain hhf1, stronger effect = lower value 1.02 | locus YBR021W, strain FUR4, stronger effect = lower value 1.01 | locus YBR023C, strain chs3, stronger effect = lower value 1.02 | locus YBR171W, strain sec66, stronger effect = lower value 1.02 | locus YBR229C, strain ROT2, stronger effect = lower value 1 | locus YBR231C, strain swc5, stronger effect = lower value 1 | locus YBR279W, strain paf1, stronger effect = lower value 1 | locus YCL011C, strain gbp2, stronger effect = lower value 1.02 | locus YCL016C, strain dcc1, stronger effect = lower value 1.01 | locus YCL029C, strain bik1, stronger effect = lower value 0.994 | locus YCL061C, strain MRC1, stronger effect = lower value 1.01 | locus YCL069W, strain vba3, stronger effect = lower value 1.01 | locus YCR088W, strain abp1, stronger effect = lower value 1.01 | locus YDL005C, strain med2, stronger effect = lower value 1.01 | locus YDL035C, strain GPR1, stronger effect = lower value 1.01 | locus YDL040C, strain nat1, stronger effect = lower value 1.02 | locus YDL074C, strain BRE1, stronger effect = lower value 1.04 | locus YDL101C, strain DUN1, stronger effect = lower value 1.02 | locus YDL134C, strain PPH21, stronger effect = lower value 1.01 | locus YDL185W, strain tfp1, stronger effect = lower value 0.995 | locus YDL192W, strain arf1, stronger effect = lower value 0.996 | locus YDR001C, strain nth1, stronger effect = lower value 1.02 | locus YDR069C, strain doa4, stronger effect = lower value 1.03 | locus YDR101C, strain arx1, stronger effect = lower value 0.986 | locus YDR137W, strain rgp1, stronger effect = lower value 1.02 | locus YDR150W, strain NUM1, stronger effect = lower value 1.01 | locus YDR159W, strain sac3, stronger effect = lower value 1.05 | locus YDR162C, strain NBP2, stronger effect = lower value 1.02 | locus YDR195W, strain ref2 1.01 | locus YDR297W, strain sur2, stronger effect = lower value 1.01 | locus YDR318W, strain mcm21, stronger effect = lower value 0.994 | locus YDR334W, strain swr1, stronger effect = lower value 1.01 | locus YDR335W, strain msn5, stronger effect = lower value 1.01 | locus YDR388W, stronger effect = lower value 0.996 | locus YDR392W, strain spt3, stronger effect = lower value 0.914 | locus YDR502C, strain sam2, stronger effect = lower value 0.994 | locus YEL003W, strain gim4, stronger effect = lower value 1.01 | locus YEL037C, strain rad23, stronger effect = lower value 1.01 | locus YEL061C, strain CIN8 (second series), stronger effect = lower value 1.02 | locus YEL061C, strain CIN8, stronger effect = lower value 1 | locus YER015W, strain faa2, stronger effect = lower value 1.01 | locus YER016W, strain bim1, stronger effect = lower value 1.01 | locus YER110C, stronger effect = lower value 0.989 | locus YER111C, strain swi4, stronger effect = lower value 1.01 | locus YER155C, strain BEM2 (second series), stronger effect = lower value 1.03 | locus YER155C, strain BEM2, stronger effect = lower value 1 | locus YER167W, strain BCK2, stronger effect = lower value 1.01 | locus YFR010W, strain ubp6, stronger effect = lower value 1.04 | locus YGL078C, strain dbp3, stronger effect = lower value 0.999 | locus YGL086W, strain mad1, stronger effect = lower value 0.966 | locus YGL167C, strain pmr1, stronger effect = lower value 1.02 | locus YGL173C, strain kem1, stronger effect = lower value 1.03 | locus YGL227W, strain vid30, stronger effect = lower value 1.01 | locus YGL240W, strain doc1, stronger effect = lower value 1.02 | locus YGL248W, strain PDE1, stronger effect = lower value 1 | locus YGL253W, strain hxk2, stronger effect = lower value 1.03 | locus YGR078C, strain PAC10, stronger effect = lower value 1.02 | locus YGR135W, strain pre9, stronger effect = lower value 0.999 | locus YGR229C, strain SMI1, stronger effect = lower value 1.01 | locus YGR252W, strain gcn5, stronger effect = lower value 1.01 | locus YHR013C, strain ard1, stronger effect = lower value 1.03 | locus YHR027C, strain rpn1, stronger effect = lower value 1.02 | locus YHR030C, strain SLT2, stronger effect = lower value 1.01 and 0.967 | locus YHR079C, strain IRE1 (second series), stronger effect = lower value 0.996 | locus YHR079C, strain IRE1, stronger effect = lower value 0.953 | locus YHR094C, strain hxt1, stronger effect = lower value 0.998 | locus YHR129C, strain ARP1, stronger effect = lower value 1.01 | locus YHR142W, strain chs7, stronger effect = lower value 1.02 | locus YHR200W, strain rpn10, stronger effect = lower value 0.997 | locus YIL066C, strain RNR3, stronger effect = lower value 1 | locus YIL073C, strain SPO22, stronger effect = lower value 0.968 | locus YIL125W, strain kgd1, stronger effect = lower value 0.998 | locus YIR030C, strain dcg1, stronger effect = lower value 0.986 | locus YJL092W, strain hpr5, stronger effect = lower value 1.02 | locus YJL095W, strain BCK1 (second series), stronger effect = lower value 1.04 | locus YJL095W, strain BCK1, stronger effect = lower value 1.01 and 0.961 | locus YJL115W, strain asf1, stronger effect = lower value 1.01 | locus YJL129C, strain trk1, stronger effect = lower value 1.02 | locus YJL134W, strain LCB3, stronger effect = lower value 1.01 | locus YJL154C, strain vps35, stronger effect = lower value 1.01 | locus YJL164C, strain tpk1, stronger effect = lower value 0.995 | locus YJL166W, strain qcr8, stronger effect = lower value 1.04 | locus YJL168C, strain set2, stronger effect = lower value 0.994 | locus YJL187C, strain SWE1 (second series), stronger effect = lower value 1.02 | locus YJL187C, strain SWE1, stronger effect = lower value 1 | locus YJR043C, strain POL32, stronger effect = lower value 1 | locus YJR066W, strain TOR1, stronger effect = lower value 0.998
